Results from PubChem BioAssay (NCATS).
Inconclusive results are not listed. Calls of active or inactive are those of the source. The call rests on the fitted dose curve; in most records, active means well fitted curve in the direction sought with a large enough effect; inconclusive means small, poorly fitted or top-dose-only effect, or another doubt; inactive means no such curve, though single readings can be large; an effect the other way counts as inactive or inconclusive.

Tests used:
[1] = system: Zika virus NS2B-NS3 protease; test: Primary screen GU AMC qHTS for Zika virus inhibitors (AID 1347154);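 further: 0% = no-inhibitor control and -100% = no-enzyme control; nearly all actives have a fitted effect of over 70% in size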
In short: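 Unlinked Zika NS2B hydrophilic domain–NS3 protease complex at 25 nM in 10 mM Tris-HCl pH 8.0, 0.01% Tween 20, with an AMC peptide substrate. Fluorescence change (340/450 nm) over 15 min at room temperature, normalized to controls, fitted to 4-parameter Hill.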

[2] = qHTS to identify inhibitors of the type 1 interferon - major histocompatibility complex class I in skeletal muscle: primary screen against the NCATS Pharmaceutical Collection (AID 1347407);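 further: luminescence of HiBiT knocked into endogenous HLA-B as interferon-induced MHC class I level; on the % scale 0 is the no-effect control and ±100 the full control effect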
In short: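 Luminescence from HiBiT-tagged endogenous HLA-B*08:01 served as the read-out of IFN-beta-induced MHC class I in CRISPR-engineered C25cl48 myoblasts. Cells received 4 ng/ml IFN-beta plus compound (high final 46 uM, […]) for 24 h.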

[3] = biological target: Protein phosphatase 1D (Homo sapiens) (UniProt O15297); test: RapidFire Mass Spectrometry qHTS Assay for Modulators of WT P53-Induced Phosphatase 1 (WIP1) (AID 1347424);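 further: amount of dephosphorylated VEPPL-S-QETFS peptide product formed by WIP1; series mostly up to about 63 µM; plate controls were DMSO wells for no effect and GSK830371 inhibitor control at 10 µM for full effect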
In short: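 10 nM WIP1 preincubated with compounds 1 hr at room temperature in pH 7.5 Tris buffer with 30 mM MgCl2, 1 mM TCEP; 2 uM VEPPL-pS-QETFS phosphopeptide for 5 min, formic acid quench; dephosphorylated product quantified by RapidFire MS against labelled standard.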

[4] = biological target: Protein phosphatase 1D (Homo sapiens) (UniProt O15297); test: Rhodamine-PBP qHTS Assay for Modulators of WT P53-Induced Phosphatase 1 (WIP1) (AID 1347425); further: % of control where 0% means no effect
In short: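 5 nM WIP1 + 10 uM Rh-PBP, 50 mM Tris pH 7.5, 30 mM MgCl2, 1 mM TCEP, 0.1 mM EGTA, BSA; cpds pinned, 1 hr RT; + 10 uM phosphopeptide; fluorescence 1-min reads x 11 min; delta = f1 - f0.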

[5] = Primary qHTS for inhibitors of La Crosse Virus (LACV) - induced cell death in SH-SY5Y cells (AID 1508616);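 further: top concentration of the series differs between compounds; 0% = infected DMSO wells and 100% = uninfected DMSO wells; higher means more rescue of cells from virus-induced death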
In short: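 SH-SY5Y cells (6000/well) plated 24 h, then given compounds by pin transfer and LACV at 0.01 MOI for 6 days at 37C. Viability measured by ATPLite luminescence, normalized to infected DMSO and uninfected DMSO.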

[6] = qHTS for inhibitors of adenylyl cyclases using a fission yeast platform: a pilot screen against the NCATS LOPAC library (AID 1347410);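 further: plate controls were DMSO vehicle for no effect and DPI positive control for full effect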
In short: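 Fission yeast qHTS: CHP2027 cells (AC9-GNAS-PDE4D2, fbp1-GFP), 5x10^6 cells/mL working density, EMM + His/Lys/Ura; LOPAC at up to 57 µM final; 18 h dark, 30C; GFP by laser cytometry. DPI positive control, DMSO vehicle.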

Protein phosphatase 1D (Homo sapiens), sequence (O15297 whole entry, looked up): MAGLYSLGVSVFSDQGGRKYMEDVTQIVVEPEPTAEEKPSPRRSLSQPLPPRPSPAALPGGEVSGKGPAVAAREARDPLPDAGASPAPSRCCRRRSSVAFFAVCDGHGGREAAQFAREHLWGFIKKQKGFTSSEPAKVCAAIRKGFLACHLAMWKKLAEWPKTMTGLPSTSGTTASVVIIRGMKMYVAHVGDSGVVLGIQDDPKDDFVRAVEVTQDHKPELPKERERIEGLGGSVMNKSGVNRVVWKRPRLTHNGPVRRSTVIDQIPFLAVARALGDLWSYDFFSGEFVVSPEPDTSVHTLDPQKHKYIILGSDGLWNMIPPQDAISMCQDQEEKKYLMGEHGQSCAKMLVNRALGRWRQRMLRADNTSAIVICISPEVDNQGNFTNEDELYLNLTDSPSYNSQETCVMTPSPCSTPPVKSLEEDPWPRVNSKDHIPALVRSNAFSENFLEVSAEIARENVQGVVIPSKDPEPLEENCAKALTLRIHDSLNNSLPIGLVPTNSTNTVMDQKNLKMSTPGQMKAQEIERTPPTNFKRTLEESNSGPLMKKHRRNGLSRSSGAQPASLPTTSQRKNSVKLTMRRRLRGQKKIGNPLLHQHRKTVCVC

OCC(CO)N[C@H]1C[C@](O)(CO)[C@@H](O)[C@H](O)[C@H]1O
inactive: Potency [1] | Potency [2] | outcome [3] | outcome [4] | outcome [5]

NC(CSCC(=O)O)C(=O)O (configuration not stated)
inactive: Potency [1] | Potency [2] | outcome [3] | outcome [4] | outcome [5]

O=C(O)Cc1sc(-c2ccccc2)nc1-c1ccc(Cl)cc1
inactive: Potency [1] | Potency [2] | outcome [3] | outcome [4]

Cc1cc(CC(=O)O)n(C)c1C(=O)c1ccc(Cl)cc1
inactive: Potency [1] | Potency [2] | outcome [3] | outcome [4]

CCN(CC)CCNC(C(=O)OCCC(C)C)c1ccccc1 (configuration not stated)
inactive: Potency [1] | Potency [2] | outcome [3] | outcome [4] | outcome [5]

CC(=O)CCC(=O)O
inactive: Potency [1] | Potency [2] | outcome [3] | outcome [4]

Nc1ccc(S(=O)(=O)NC(=O)c2ccccc2)cc1
inactive: Potency [1] | Potency [2] | outcome [3] | outcome [4] | outcome [5]

N[C@H]1C(O)O[C@H](CO)[C@@H](O)[C@@H]1O (some centres not stated)
inactive: Potency [1] | Potency [2] | outcome [3] | outcome [4]

Cc1cc2c(cc1S(N)(=O)=O)S(=O)(=O)CCC2
inactive: Potency [1] | Potency [2] | outcome [3] | outcome [4] | outcome [5]

CC(COc1ccccc1)NC(C)C(O)c1ccc(O)cc1 (configuration not stated)
inactive: Potency [1] | Potency [2] | outcome [3] | outcome [4] | outcome [5]

CCCCC(CC)COC(=O)c1ccccc1O (configuration not stated)
inactive: Potency [1] | Potency [2] | outcome [3] | outcome [4] | outcome [5]

CC1=C(C/C=C(\C)CCC[C@H](C)CCC[C@H](C)CCCC(C)C)C(=O)c2ccccc2C1=O
inactive: Potency [1] | Potency [2] | outcome [3] | outcome [4] | outcome [5]

COc1ccccc1O
inactive: Potency [1] | Potency [2] | outcome [3] | outcome [4] | outcome [5]

O=C1O[C@H]([C@@H](O)CO)C(O)=C1O
inactive: Potency [1] | Potency [2] | outcome [3] | outcome [4] | outcome [5]

O=S(=O)(O)c1cc(I)c(O)c2ncccc12
inactive: Potency [1] | Potency [2] | outcome [3] | outcome [4] | outcome [5]

C[C@@H]1CCN(C(=O)[C@H](CCCN=C(N)N)NS(=O)(=O)c2cccc3c2NC[C@H](C)C3)[C@@H](C(=O)O)C1
inactive: Potency [1] | Potency [2] | outcome [3] | outcome [4] | outcome [5]

C[C@@H]1CC[C@@]2(OC1)O[C@H]1C[C@H]3[C@@H]4CC[C@H]5C[C@@H](O)CC[C@]5(C)[C@H]4CC(=O)[C@]3(C)[C@H]1[C@@H]2C
inactive: activity change, negative = inhibition [1] -4.75% [at 4.99 µM] | activity change, negative = inhibition [2] -0.255% [at 3.83 µM] | activity change, negative = inhibition [3] 12.5% [at 6.17 µM] | activity change, negative = inhibition [4] 1.62% [at 4.81 µM]

NCCNCCNCCN
inactive: Potency [1] | Potency [2] | outcome [3] | outcome [4] | outcome [5]

CC(=O)NC(Cc1ccccc1)C(=O)O (configuration not stated)
inactive: Potency [1] | Potency [2] | outcome [3] | outcome [4] | outcome [5]

COc1cc(C(=O)N2CCOCC2)cc(OC)c1OC
inactive: Potency [1] | Potency [2] | outcome [3] | outcome [4] | outcome [5]

CCCCC/C(C=O)=C\c1ccccc1
inactive: Potency [1] | Potency [2] | outcome [3] | outcome [4]

Cc1cccc(C)c1NC(=O)CN(CC(=O)O)CC(=O)O
inactive: Potency [1] | Potency [2] | outcome [3] | outcome [4] | outcome [5]

O=C(O)c1ccccn1
inactive: Potency [1] | Potency [2] | outcome [3] | outcome [4] | outcome [5]

O=C1NS(=O)(=O)c2ccccc21
inactive: Potency [1] | outcome [3] | outcome [4] | outcome [5]

NC(=O)N/N=C/c1ccc([N+](=O)[O-])o1
inactive: Potency [1] | Potency [2] | outcome [3] | outcome [4] | outcome [5]

O=c1cc(CO)occ1O
inactive: Potency [1] | outcome [3] | outcome [4] | outcome [5]

CCN(CC)CCSC(=O)C(c1ccccc1)c1ccccc1
inactive: Potency [1] | outcome [3] | outcome [4]

CO/N=C(\C(=O)N[C@@H]1C(=O)N2C(C(=O)O)=C(CSc3nc(=O)c(O)nn3C)CS[C@H]12)c1csc(N)n1
inactive: Potency [1] | Potency [2] | outcome [4]

O=C1c2c(O)cccc2Cc2cccc(O)c21
inactive: Potency [1] | outcome [3] | outcome [4] | outcome [5]

Oc1cn2c(n1)Nc1ccc(Cl)c(Cl)c1C2
inactive: Potency [1] | outcome [3] | outcome [4] | outcome [5]

Cc1ncc([N+](=O)[O-])n1CC(O)CCl (configuration not stated)
inactive: Potency [1] | Potency [2] | outcome [4] | outcome [5]

O=C(O)CN1C(=O)c2cccc3cccc(c23)C1=O
inactive: Potency [1] | Potency [2] | outcome [4] | outcome [5]

Oc1cccc(O)c1
inactive: Potency [1] | Potency [2] | outcome [4] | outcome [5]

O=C1OC(OC(=O)c2cccnc2Nc2cccc(C(F)(F)F)c2)c2ccccc21 (configuration not stated)
inactive: Potency [1] | Potency [2] | outcome [4] | outcome [5]

Cc1c(O)cccc1C(=O)N[C@@H](CSc1ccccc1)[C@H](O)CN1C[C@H]2CCCC[C@H]2C[C@H]1C(=O)NC(C)(C)C
inactive: Potency [1] | outcome [6] | outcome [4] | outcome [5]

NCC(=O)CCC(=O)O
inactive: Potency [1] | Potency [2] | outcome [4] | outcome [5]

NC(=O)NNc1ccccc1
inactive: Potency [1] | Potency [2] | outcome [3] | outcome [4] | outcome [5]

C[C@H](N)[C@H](O)c1cccc(O)c1
inactive: Potency [1] | Potency [2] | outcome [3] | outcome [4] | outcome [5]

O=C(O)[C@@H]1CSCN1
inactive: Potency [1] | Potency [2] | outcome [3] | outcome [4] | outcome [5]

Cn1cc[nH]c1=S
inactive: Potency [1] | outcome [3] | outcome [4]

CCCCN(CCCC)CCCOC(=O)c1ccc(N)cc1
inactive: Potency [1] | Potency [2] | outcome [3] | outcome [4] | outcome [5]

CC[N+](CC)(CC)CCOc1ccc(/C=C/c2ccccc2)cc1
inactive: Potency [1] | outcome [3] | outcome [4] | outcome [5]
